What all share (design): scale not given: direction of the effect not stated beside the values
Assay [1] deals with Protein translocase subunit SecA (Escherichia coli (strain K12)) (UniProt P10408). In words: Assay to Identify E. coli SecA ATPase Inhibitors. The assay is classed as functional. To be noted: 30 µM.
Assay [2] has as its target T1, Ubiquitin-activating enzyme e1, putative (Leishmania donovani (strain BPK282A1)) (UniProt E9BSI1).
T1 sequence (whole entry): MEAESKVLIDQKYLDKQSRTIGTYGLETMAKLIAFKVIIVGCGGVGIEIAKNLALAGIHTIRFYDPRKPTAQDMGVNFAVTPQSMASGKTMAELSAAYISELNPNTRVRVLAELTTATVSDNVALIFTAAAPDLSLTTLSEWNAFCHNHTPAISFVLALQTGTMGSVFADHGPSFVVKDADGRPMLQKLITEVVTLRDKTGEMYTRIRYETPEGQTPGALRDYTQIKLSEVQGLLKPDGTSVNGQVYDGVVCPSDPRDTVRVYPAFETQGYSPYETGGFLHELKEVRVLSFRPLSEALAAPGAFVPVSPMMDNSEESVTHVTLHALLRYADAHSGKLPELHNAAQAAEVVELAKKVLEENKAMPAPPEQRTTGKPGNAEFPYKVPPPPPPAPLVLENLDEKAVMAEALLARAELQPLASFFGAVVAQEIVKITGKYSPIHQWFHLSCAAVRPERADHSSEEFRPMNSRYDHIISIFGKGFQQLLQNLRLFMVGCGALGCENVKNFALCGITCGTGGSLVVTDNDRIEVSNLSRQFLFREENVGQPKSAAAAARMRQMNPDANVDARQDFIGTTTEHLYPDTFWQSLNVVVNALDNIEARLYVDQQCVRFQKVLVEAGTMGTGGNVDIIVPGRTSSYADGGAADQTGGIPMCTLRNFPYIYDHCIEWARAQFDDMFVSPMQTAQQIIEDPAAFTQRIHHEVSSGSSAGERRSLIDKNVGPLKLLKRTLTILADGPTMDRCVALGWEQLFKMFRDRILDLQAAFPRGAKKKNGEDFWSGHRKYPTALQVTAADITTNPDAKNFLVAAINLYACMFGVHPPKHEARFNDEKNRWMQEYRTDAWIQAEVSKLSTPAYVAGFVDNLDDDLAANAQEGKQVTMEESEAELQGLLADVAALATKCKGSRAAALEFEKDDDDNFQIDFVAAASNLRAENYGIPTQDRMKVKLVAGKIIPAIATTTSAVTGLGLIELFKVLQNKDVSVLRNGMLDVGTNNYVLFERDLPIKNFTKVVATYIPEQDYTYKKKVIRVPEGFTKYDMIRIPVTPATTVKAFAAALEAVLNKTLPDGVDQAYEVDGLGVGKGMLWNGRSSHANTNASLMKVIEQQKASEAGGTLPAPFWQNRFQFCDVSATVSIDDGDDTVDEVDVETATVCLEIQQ
In words: Leishmania donovani Ubiquitin Activating Enzyme (LdE1). The assay is classed as functional. To be noted: 30 µM.

Assay [3] concerns the target AMP-activated protein kinase, AMPK (Homo sapiens) (UniProt P54646+O43741+P54619+Q9UGJ0+Q9Y478+Q13131+Q9UGI9). The assay is described as follows: AMP-dependent Kinase enzyme assay. An in vitro enzyme assay that detects ADP turnover that is directly proportional to AMPK activity. This uses naive AMPK that is activated during the assay with MK-8722. To be noted: 30 µM. The assay is classed as functional.

Assay [4] addresses Sialic acid-binding Ig-like lectin 9 (Homo sapiens) (UniProt Q9Y336). The assay is described as follows: Hs-Siglec9 ALPHAscreen SOP 20170721. To be noted: 10 µM. A general note: Alpha assays give light when donor and acceptor beads are brought close together.
Assay [5] deals with Trypanosoma cruzi. The assay is described as follows: Trypanosoma cruzi phosphomannomutase and mannose-1-phosphate guanylyltransferase assay. The format is functional. To be noted: 10 µM.
In assay [6] the target is T2, Arginase-2, mitochondrial (Homo sapiens) (UniProt P78540).
T2 sequence (whole entry): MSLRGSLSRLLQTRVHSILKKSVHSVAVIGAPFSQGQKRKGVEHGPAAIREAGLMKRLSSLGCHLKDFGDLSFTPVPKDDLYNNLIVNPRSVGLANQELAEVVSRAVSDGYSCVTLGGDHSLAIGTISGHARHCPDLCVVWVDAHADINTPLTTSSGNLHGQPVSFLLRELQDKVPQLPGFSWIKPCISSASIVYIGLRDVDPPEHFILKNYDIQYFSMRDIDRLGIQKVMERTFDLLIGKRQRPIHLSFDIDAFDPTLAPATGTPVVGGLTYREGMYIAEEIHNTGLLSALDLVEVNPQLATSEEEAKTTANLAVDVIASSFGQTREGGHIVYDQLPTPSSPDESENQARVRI
The assay is described as follows: in vitro enzyme assay to detect the production of urea directly proportional to the activity of Arginase II. Also: in the data most compounds retested in dose-response had high values. To be noted: 33.3 µM. The assay is classed as functional.

Assay [7] has as its target T3, Proteasome subunit beta (Trypanosoma cruzi) (UniProt O96673).
T3 sequence (whole entry): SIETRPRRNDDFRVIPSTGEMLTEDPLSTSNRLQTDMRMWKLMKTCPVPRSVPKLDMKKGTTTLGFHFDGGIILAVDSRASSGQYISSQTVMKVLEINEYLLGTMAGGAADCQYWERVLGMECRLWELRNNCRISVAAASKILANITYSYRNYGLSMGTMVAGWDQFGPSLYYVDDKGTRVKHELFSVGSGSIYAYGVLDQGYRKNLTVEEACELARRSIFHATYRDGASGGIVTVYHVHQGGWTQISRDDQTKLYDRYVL
The assay is described as follows: Trypanosoma cruzi proteasome chymotrypsin-like activity (TcProtChymo) assay. Also: in the data most compounds retested in dose-response had high values. The format is functional. To be noted: 9.37 µM.

The species named for assay [8] is Homo sapiens. In words: To identify inhibition of the IFN signalling (Jak-Stat) pathway via expression of an eGFP reporter gene under the control of an IFN-stimulated response element (ISRE) containing MxA promoter. The format is functional. To be noted: 30 µM.
For assay [9], the target named is T4, Tyrosyl-tRNA synthetase, putative (Trypanosoma cruzi (strain CL Brener)) (UniProt Q4DSP6).
T4 sequence (whole entry): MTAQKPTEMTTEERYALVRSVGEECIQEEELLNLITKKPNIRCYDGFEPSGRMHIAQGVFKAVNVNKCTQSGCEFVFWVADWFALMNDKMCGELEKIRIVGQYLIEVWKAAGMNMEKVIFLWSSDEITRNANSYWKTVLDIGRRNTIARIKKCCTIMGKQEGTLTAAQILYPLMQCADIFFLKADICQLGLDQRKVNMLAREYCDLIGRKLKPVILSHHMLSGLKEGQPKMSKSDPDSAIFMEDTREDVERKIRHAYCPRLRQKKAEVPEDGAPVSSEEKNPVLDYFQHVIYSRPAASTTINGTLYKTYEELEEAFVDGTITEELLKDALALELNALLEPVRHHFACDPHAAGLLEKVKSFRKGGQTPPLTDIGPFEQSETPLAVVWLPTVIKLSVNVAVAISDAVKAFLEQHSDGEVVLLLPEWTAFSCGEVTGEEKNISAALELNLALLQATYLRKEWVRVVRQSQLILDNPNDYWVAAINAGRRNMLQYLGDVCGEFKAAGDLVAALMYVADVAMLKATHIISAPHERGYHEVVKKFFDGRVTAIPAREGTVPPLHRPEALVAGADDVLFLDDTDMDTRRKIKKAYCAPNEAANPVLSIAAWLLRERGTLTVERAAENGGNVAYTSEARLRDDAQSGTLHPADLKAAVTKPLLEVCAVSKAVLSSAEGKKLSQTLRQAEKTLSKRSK
The assay is described as follows: Trypanosoma cruzi tyrosyl tRNA synthetase (TcYRS) _High Tyrosine SOP. Also: in the data most compounds retested in dose-response had high values. The format is functional. To be noted: 30 µM.

The target in assay [10] is T4, Tyrosyl-tRNA synthetase, putative (Trypanosoma cruzi (strain CL Brener)). The assay is described as follows: Trypanosoma cruzi tyrosyl tRNA synthetase (TcYRS) SOP. The format is functional. To be noted: 30 µM.
The target of assay [11] is Chromo domain-containing protein 1 (Saccharomyces cerevisiae (strain ATCC 204508 / S288c) (Baker's yeast)) (UniProt P32657). The assay is described as follows: ScCHD-1 Enzyme Inhibition Assay. Also: in the data most compounds retested in dose-response had high values. The assay is classed as functional. To be noted: 30 µM.
Chromo domain-containing protein 1 (Saccharomyces cerevisiae (strain ATCC 204508 / S288c) (Baker's yeast)), sequence (P32657 whole entry, the tested form may be a part): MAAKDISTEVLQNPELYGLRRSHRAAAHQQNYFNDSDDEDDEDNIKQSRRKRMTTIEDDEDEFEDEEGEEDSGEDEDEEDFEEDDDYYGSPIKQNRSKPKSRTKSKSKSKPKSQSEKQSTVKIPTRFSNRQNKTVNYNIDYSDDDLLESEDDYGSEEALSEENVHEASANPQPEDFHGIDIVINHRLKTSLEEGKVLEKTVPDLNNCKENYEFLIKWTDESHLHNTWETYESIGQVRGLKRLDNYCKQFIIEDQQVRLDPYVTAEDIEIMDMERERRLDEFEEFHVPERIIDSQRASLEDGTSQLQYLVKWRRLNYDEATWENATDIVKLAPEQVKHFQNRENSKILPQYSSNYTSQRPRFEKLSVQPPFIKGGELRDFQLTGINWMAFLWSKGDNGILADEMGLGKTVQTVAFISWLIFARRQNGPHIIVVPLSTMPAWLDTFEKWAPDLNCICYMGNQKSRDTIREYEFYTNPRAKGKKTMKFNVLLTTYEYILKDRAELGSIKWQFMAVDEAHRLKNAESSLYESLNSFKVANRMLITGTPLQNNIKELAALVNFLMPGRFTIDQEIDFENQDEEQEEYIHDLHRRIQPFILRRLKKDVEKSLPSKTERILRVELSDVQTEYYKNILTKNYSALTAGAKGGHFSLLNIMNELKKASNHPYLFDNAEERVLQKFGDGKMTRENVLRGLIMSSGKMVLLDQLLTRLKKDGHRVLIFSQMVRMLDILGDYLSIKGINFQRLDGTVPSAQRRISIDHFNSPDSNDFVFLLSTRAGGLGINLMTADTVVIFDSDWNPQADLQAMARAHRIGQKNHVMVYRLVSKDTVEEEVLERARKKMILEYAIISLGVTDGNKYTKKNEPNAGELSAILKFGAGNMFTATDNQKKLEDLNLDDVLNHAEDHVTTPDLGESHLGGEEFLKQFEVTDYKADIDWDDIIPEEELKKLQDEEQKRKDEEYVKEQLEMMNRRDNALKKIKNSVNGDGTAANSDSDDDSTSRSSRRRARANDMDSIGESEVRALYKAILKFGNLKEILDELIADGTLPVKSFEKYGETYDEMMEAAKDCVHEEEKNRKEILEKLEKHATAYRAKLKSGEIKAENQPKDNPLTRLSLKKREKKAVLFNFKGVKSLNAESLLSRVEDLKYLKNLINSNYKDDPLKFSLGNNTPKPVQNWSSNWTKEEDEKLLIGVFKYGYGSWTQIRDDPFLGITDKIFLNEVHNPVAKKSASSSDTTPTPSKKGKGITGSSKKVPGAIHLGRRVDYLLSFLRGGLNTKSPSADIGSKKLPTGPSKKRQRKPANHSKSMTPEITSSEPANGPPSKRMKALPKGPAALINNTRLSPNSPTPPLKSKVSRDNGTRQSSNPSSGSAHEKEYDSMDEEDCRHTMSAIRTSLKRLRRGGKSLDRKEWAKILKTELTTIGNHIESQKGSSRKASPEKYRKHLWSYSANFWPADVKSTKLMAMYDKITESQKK

SMILES strings stand for the structures. For some of these results: Measured potencies and affinities stand elsewhere.

Protein translocase subunit SecA (Escherichia coli (strain K12)), sequence (P10408 whole entry): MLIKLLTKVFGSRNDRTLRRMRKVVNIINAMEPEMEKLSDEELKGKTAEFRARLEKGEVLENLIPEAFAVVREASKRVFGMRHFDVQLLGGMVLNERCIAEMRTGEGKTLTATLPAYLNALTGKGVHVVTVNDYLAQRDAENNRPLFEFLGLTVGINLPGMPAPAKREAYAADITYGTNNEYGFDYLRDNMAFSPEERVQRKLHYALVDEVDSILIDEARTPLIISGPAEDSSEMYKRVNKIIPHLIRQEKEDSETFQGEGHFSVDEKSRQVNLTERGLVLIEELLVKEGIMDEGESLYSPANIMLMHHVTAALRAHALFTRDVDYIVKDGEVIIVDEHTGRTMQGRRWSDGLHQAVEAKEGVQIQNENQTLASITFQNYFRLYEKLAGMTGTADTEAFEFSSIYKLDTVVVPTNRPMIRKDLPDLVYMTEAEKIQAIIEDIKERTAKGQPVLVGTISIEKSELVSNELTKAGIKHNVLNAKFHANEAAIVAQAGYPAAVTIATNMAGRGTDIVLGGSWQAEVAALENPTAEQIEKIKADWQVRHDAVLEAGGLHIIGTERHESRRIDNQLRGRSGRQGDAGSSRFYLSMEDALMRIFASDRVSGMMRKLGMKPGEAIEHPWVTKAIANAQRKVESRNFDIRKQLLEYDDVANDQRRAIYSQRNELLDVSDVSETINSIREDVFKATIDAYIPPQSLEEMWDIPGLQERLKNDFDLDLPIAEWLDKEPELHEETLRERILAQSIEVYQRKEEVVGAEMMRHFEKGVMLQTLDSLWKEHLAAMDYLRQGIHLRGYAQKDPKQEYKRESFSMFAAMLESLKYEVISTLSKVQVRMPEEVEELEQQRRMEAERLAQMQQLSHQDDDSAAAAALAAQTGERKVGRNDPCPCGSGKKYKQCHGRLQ
Sialic acid-binding Ig-like lectin 9 (Homo sapiens), sequence (Q9Y336 whole entry): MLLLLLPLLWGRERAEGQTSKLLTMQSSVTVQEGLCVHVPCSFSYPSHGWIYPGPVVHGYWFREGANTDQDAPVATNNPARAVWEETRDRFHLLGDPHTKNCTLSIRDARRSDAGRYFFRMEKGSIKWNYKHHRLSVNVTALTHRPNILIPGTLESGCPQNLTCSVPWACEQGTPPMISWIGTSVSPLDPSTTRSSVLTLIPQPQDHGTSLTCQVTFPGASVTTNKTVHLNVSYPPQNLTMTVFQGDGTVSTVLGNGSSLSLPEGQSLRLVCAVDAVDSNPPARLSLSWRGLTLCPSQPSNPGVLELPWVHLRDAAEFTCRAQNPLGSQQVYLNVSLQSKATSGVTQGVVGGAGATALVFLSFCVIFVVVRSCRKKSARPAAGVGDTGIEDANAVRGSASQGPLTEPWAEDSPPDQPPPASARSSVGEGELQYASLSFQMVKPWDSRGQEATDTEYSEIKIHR

For the compound `CCCS(=O)(=O)NCC1CCOc2ccccc2C1` (stereo unspecified), the Percent Effect is -7.2% in assay [1]; 0% in [2]; 3.87% in assay [3]; 5.88% in assay [4]; -5.61% in assay [5]; 17.9% in [6]. Further, the Percent Effect in assay [7] is 5.32%; in assay [8], -3.37%; in [9] it was 0%; in assay [10] it was 6.17%; in [11], 3.34%.
For the compound `N#Cc1ccc(F)c(CN2CCCC2Cn2cnc3ccccc32)c1` (stereo unspecified), the Percent Effect is -4.77% in assay [1]; -5.41% in assay [2]; -0.578% in assay [3]; -0.466% in assay [4]; -3.81% in assay [5]; -0.924% in assay [6]. In addition, the Percent Effect in [7] was 6.46%; in [8] it was 22.9%; in assay [9], 1.98%; in [10] it was -6.1%; in [11], 5.03%.
Regarding `O=C(Cc1ccsc1)N1C[C@@H]2CN(Cc3ccoc3)CCO[C@@H]2C1`, the Percent Effect in assay [1] was -1.51%; in assay [2], 0%; in [3], 4.82%; in [4] it was 8.18%; in assay [5], 1.86%; in assay [6], 0.955%. In addition, the Percent Effect was 14.6% in assay [7]; -8.8% in [8]; 0% in assay [9]; 7.69% in assay [10]; 11.3% in assay [11].
In the case of `CC[C@@]1(O)CCN(C(=O)c2ccsc2)C[C@H]1O`, the Percent Effect in assay [1] is -3.94%; in assay [2], 4.17%; in assay [3], -1.21%; in assay [4], -6.46%; in assay [5], -2.82%; in assay [6] it was 3.09%. Also, the Percent Effect in assay [7] was 12.3%; in assay [8], -3.4%; in [9] it was 4.21%; in [10] it was 5.13%; in [11], 0.37%.
In the case of `O=C(CCc1nccs1)N1CCN(c2ccc(Br)cn2)CC1`, the Percent Effect in assay [1] is -7.37%; in [2] it was 7.79%; in [3], 14.3%; in assay [4], -8.09%; in [5], -1.27%; in assay [6], -1.05%. For the same compound, the Percent Effect in assay [7] was -4.12%; in [8], 31.4%; in assay [9] it was 2.86%; in [10], 7.06%; in assay [11] it was -21.6%.
With `CCN1CC(C(=O)NCc2ccccc2-n2cccn2)CC1=O` (stereo unspecified), the Percent Effect in assay [1] is -2.49%; in assay [2], 13%; in assay [3] it was 0.208%; in assay [4], 2.02%; in [5], 2.45%; in assay [6], -1.05%. Besides, the Percent Effect in [7] is 15%; in assay [8] it was 11%; in assay [9] it was 5.71%; in assay [10], 23.5%; in assay [11] it was -8.96%.
For the compound `Cc1ccc(OCCCNC(=O)NC(C)c2nncn2C)cc1` (stereo unspecified), the Percent Effect was -4.22% in assay [1]; 13% in assay [2]; 6.68% in assay [3]; -5.15% in [4]; 4.41% in assay [5]; 4.42% in assay [6]. The Percent Effect in assay [7] is 8%; in [8] it was -0.0367%; in [9] it was 7.62%; in assay [10], 18.8%; in assay [11], -17.6%.
`Cc1noc(C(C)C)c1C(=O)NS(=O)(=O)c1ccc2c(c1)OCCCO2`: the Percent Effect in assay [1] is -0.953%; in assay [2], 2.63%; in assay [3], 4.57%; in assay [4], 1.83%; in [5], 4.19%; in assay [6], -3.55%. Further, the Percent Effect in assay [7] worked out at 6.23%; in assay [8], 24.3%; in assay [9] it was 0%; in assay [10], 5.2%; in assay [11] it was 15.4%.
In the case of `CC(NC(=O)NCc1cccc(N2CCCC2=O)c1)c1ccccc1` (stereo unspecified), the Percent Effect in assay [1] is -2.62%; in assay [2], 7.79%; in [3], 4.82%; in [4], 12.6%; in assay [5], 3.23%; in assay [6], -10.7%. Further, the Percent Effect is 7.36% in assay [7]; -2.7% in assay [8]; 1.91% in [9]; 11.8% in assay [10]; -21.1% in assay [11].
In the case of `Cn1c(CN2CCOCC2)nnc1C1CCN(C(=O)C2CCCC2)CC1`, the Percent Effect in assay [1] came out at 0.739%; in assay [2], 13.5%; in assay [3] it was 1.53%; in assay [4], 14.3%; in assay [5] it was 3.09%; in assay [6] it was 0.476%. Besides, the Percent Effect is 20.9% in assay [7]; 2.19% in assay [8]; 5.82% in assay [9]; 19.5% in assay [10]; -4.58% in [11].
`OCCOCCN1CCCC1c1nc2cc(F)ccc2[nH]1` (stereo unspecified): the Percent Effect is 7.36% in assay [1]; 21.9% in [2]; -1.73% in assay [3]; -1.07% in assay [4]; -13.1% in assay [5]; -2.4% in [6]. In addition, the Percent Effect in [7] was 14.3%; in assay [8], 9.67%; in [9] it was 11.5%; in [10], 18.5%; in assay [11] it was -1.92%.

The values are drawn from ChEMBL document CHEMBL3988442, “University of Dundee, Small-Polar-MMV Screening Library” (2021).
